Screening results from PubChem BioAssay.
Statin myotox sup: suppressors of statin myotoxicity in C2C12 myotubes, primary screen, cell-based, single point, plate reader; C2C12 myotubes + simvastatin, ATP luminescence, 48 h; scaled: DMSO 0, geranylgeraniol control 100; rescue of ATP level, % at 7.49 µM; 0.78% of 330,000 active; AID 602340, 2012;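 active = mean ATP rescue above about 67%, or every replicate alone reaching that limit, limit read from the data, passing the limit was not always enough; inconclusive = no clear call, values can overlap the other calls; inactive = mean under the limit and some replicate under it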;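 note: myotubes were challenged with 10 µM simvastatin during compound exposure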
MITF act: activators of MITF-driven TRPM1 promoter reporter, primary screen, cell-based, SK-MEL-5, luciferase, single point. SK-MEL-5 TRPM1-promoter luciferase, 24 h; % of positive control, neutral wells = 0. activation, % at 12.5 µM. 0.75% of 300,000 active. AID 588334, 2011;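 active = mean activation of at least 80% with every replicate also reaching 80%; inconclusive = mean reaches 80% but some replicate falls short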;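 note: 0% = neutral control wells and 100% = parthenolide positive control wells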
esBAF inh: Bmi1 luciferase reporter increase in mESCs, primary screen, esBAF inhibitor project, mouse ES cells, Bmi1 luciferase knock-in, single point | 2% of 350,000 active | 24 h; 100% = twice the neutral-well signal | reporter increase, % at 12.5 µM; in the data active = activation above about 40%; inconclusive = no clear call, values can overlap the other calls;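 note: 0% = median of the plate's neutral control wells and 100% = double that signal; a rise in the Bmi1 reporter signal indicates esBAF inhibition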
Wnt bcat act: Wnt/beta-catenin pathway activators, primary screen, cell-based, plate reader, single point; Wnt/beta-catenin reporter cell assay, activator; 1.2% of 300,000 active; activation, % at 9.35 µM; AID 743398, 2014; in the data active = activation above about 30%, passing the limit was not always enough; inconclusive = no clear call, values can overlap the other calls;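 note: 0% = neutral control wells and 100% = positive control wells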
TRPM1 prom inh: inhibitors of MITF-dependent TRPM1 promoter reporter, primary screen, cell-based, SK-MEL-5, single point, luciferase. SK-MEL-5 TRPM1 promoter luciferase, 24 h. inhibition, % at 12.5 µM. 0.83% of 330,000 active. AID 488899, 2010;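 active = mean inhibition across replicates of 60% or more, whatever share of single replicates reaches that level; inconclusive = some that reach 60%, reason not given; inactive = mean inhibition across replicates below 60%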
EBV LMP1 NFkB: EBV LMP1-driven NF-kappaB luciferase reporter inhibitors, primary screen, cell-based, luminescence, single point; LMP1-induced NF-kappaB luciferase reporter cells; inhibition, % at 12.5 µM; 0.69% of 350,000 active; AID 504558, 2011; in the data active = inhibition above about 41%; inconclusive = no clear call, values can overlap the other calls;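 note: 0% = neutral control wells and 100% = reference inhibitor control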
Active calls of the source: *; u = inconclusive; x = no result given. In the library only some 4% were active in any assay of this set; here they are far more common.

SMILES	Statin myotox sup	MITF act	esBAF inh	Wnt bcat act	TRPM1 prom inh	EBV LMP1 NFkB
Cc1cc(=O)oc2cc(NC(=O)c3cccc(S(C)(=O)=O)c3)ccc12	-12.8	92.5*	u	7.4	-89.7	-51.8
Cc1ccc(S(=O)(=O)CC(=O)NCc2ccccc2)cc1	-2.1	-8.7	-3.0	2.8	6.4	-3.8
C(=N\Nc1ncnc2nc[nH]c12)/c1cccs1	2.7	56.1	10.3	61.4*	-47.8	-1.7
CC(C)(CC(=O)O)CC(=O)N1CCCN(c2nc3ccc(Cl)cc3s2)CC1	x	-5.3	x	1.6	5.9	-1.2
CCOc1ccc2nc(SCC(=O)NCC3CCCO3)sc2c1 (stereo not given)	2.6	1.2	11.3	8.0	1.2	-2.7
N#Cc1cc(C#N)c(N2CCN(c3cccc(Cl)n3)CC2)nc1N	x	19.6	x	14.5	-16.1	-12.7
COCC(C)NC(=O)c1ccc2nc(-c3ccccc3)c(-c3ccccc3)nc2c1 (stereo not given)	-17.1	1.0	7.3	-0.2	-2.0	11.1
COc1ccc(C2CC(c3ccccc3)=NN2C(=O)c2cccs2)cc1 (stereo not given)	-8.7	33.2	46.8*	x	-37.5	-13.7
Cc1c(C#N)c(O)n(CCO)c(=O)c1N=Nc1ccc2c(c1)COC2=O	x	-60.9	x	2.6	61.8*	17.6
CCCC(=O)NC(c1ccco1)c1cc(Cl)c2cccnc2c1O (stereo not given)	x	-5.4	-6.8	-1.0	3.9	33.6
COc1cc(C(=O)Nc2ccc3c(c2)OCCO3)ccc1OC(F)F	-13.1	97.8*	69.8*	0.0	-98.2	-20.9
O=[N+]([O-])c1ccc(N=Nc2ncc[nH]2)cc1	22.3	-13.3	-50.8	53.5*	14.8	-76.3
O=C1c2cccc3c(N4CCCCC4)ccc(c23)C(=O)N1CCO	10.4	59.1	72.1*	53.1*	-60.7	-20.0
COc1cccc(NC(=O)n2ncc3c(C)cccc32)c1	-71.6	8.8	-35.3	44.6*	-12.7	-20.9
CCOc1cc(N2CCOCC2)c(OCC)cc1NC(=O)c1ccc2ccccc2n1	x	u	x	2.0	-18.1	-8.7
Cc1cc(C)cc(NCc2cc(=O)oc3cc(-c4ccccc4)c(O)cc23)c1	x	-18.0	x	x	18.5	7.0
CCOC(=O)N1CCN(C(=O)C2CCC(=O)N(Cc3ccccc3OC)C2)CC1 (stereo not given)	-0.8	x	4.7	5.1	x	46.1*
COc1ccc(S(=O)(=O)NC(CC(=O)NCc2ccc3c(c2)OCO3)c2ccco2)cc1 (stereo not given)	116.6*	-11.7	-3.4	x	7.9	-3.7
COc1ccc(Cc2nc3ccc(C(=O)NCCn4cccn4)cc3o2)cc1	10.6	17.9	-5.1	9.9	-17.0	4.5
FC(F)(F)c1cnc(NNC(=S)Nc2ccc(Cl)cc2)c(Cl)c1	x	-47.9	x	x	49.6	31.3
COc1cccc(-c2csc(N3CCN(CC(=O)NNC(=O)c4ccc(Br)cc4)CC3)n2)c1	-2.4	-12.2	8.5	x	9.1	5.4
COc1ccc(C2NC3=C(CCC3)C3(C#N)C(OC)(OC)N=C(N)C23C#N)cc1 (stereo not given)	x	-79.0	x	x	79.8*	62.4*
CCC(=O)N1C[C@H](C)[C@@H](OC)CN(C)C(=O)c2cc(NC(=O)COC)ccc2OC[C@H]1C	0.9	x	0.1	x	x	x
O=C(NC(=S)Nc1cccnc1Cl)c1ccc(F)cc1	2.7	53.3	37.5	37.1*	-52.5	-31.9
O=C(NNC(=O)c1cccc2ccccc12)c1ccc2c(c1)OCO2	1.7	49.7	54.0*	-1.6	-54.6	-9.0
SMILES	Statin myotox sup	MITF act	esBAF inh	Wnt bcat act	TRPM1 prom inh	EBV LMP1 NFkB
CC(=O)Nc1ccc(C(=O)COC(=O)c2cccs2)c(F)c1	5.0	126.6*	68.4*	56.6*	-126.7	-32.3
O=c1[nH]c2ccccc2cc1-c1nnn(-c2ccccc2)n1	16.8	-8.6	5.0	-4.3	9.7	-3.4
COc1ccccc1N1CCN(C(=O)CCS(=O)(=O)c2ccc3c(c2)oc(=O)n3C)CC1	3.6	1.5	-4.7	0.6	-4.3	1.3
CC(=O)c1c(C)[nH]c(C(=O)NNC(=O)COc2ccc(Cl)cc2C)c1C	3.3	-5.4	6.2	2.9	6.1	5.9
CCOc1ccc(NC(=O)NC(=O)N(C)S(=O)(=O)c2ccc(C)cc2)cc1	-2.1	-10.8	-5.2	7.3	11.3	-0.9
COC(=O)c1ccc(N=Nc2ccccc2)cc1	3.1	66.5	76.3*	12.1	-66.7	7.1
